# Columns and labels:
# [1] = target: 5'-AMP-activated protein kinase catalytic subunit alpha-2 (Homo sapiens) (UniProt P54646); details: at 1 µM
# [2] = target: T1, NUAK family SNF1-like kinase 1 (Homo sapiens) (UniProt O60285); details: at 0.1 µM
# T1 sequence (whole entry): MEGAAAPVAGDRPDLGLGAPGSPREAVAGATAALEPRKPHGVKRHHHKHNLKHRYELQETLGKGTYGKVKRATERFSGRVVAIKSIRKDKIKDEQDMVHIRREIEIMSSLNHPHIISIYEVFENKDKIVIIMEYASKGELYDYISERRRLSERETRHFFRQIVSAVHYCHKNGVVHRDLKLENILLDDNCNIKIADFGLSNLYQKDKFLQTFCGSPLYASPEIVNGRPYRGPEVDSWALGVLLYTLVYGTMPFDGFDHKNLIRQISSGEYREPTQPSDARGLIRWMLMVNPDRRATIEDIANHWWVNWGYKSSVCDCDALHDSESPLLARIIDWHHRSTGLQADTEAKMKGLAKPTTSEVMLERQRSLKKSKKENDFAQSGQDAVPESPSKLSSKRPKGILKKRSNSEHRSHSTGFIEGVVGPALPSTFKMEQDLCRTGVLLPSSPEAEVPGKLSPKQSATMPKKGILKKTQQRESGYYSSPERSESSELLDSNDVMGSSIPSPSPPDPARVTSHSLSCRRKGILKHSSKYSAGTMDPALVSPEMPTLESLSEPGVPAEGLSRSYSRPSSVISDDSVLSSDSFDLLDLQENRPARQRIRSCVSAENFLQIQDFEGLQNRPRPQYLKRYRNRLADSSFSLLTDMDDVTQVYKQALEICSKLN
# [3] = target: T1, NUAK family SNF1-like kinase 1 (Homo sapiens); details: at 1 µM
# [4] = target: T2, Serine/threonine-protein kinase BRSK1 (Homo sapiens) (UniProt Q8TDC3); details: at 0.1 µM
# T2 sequence (whole entry): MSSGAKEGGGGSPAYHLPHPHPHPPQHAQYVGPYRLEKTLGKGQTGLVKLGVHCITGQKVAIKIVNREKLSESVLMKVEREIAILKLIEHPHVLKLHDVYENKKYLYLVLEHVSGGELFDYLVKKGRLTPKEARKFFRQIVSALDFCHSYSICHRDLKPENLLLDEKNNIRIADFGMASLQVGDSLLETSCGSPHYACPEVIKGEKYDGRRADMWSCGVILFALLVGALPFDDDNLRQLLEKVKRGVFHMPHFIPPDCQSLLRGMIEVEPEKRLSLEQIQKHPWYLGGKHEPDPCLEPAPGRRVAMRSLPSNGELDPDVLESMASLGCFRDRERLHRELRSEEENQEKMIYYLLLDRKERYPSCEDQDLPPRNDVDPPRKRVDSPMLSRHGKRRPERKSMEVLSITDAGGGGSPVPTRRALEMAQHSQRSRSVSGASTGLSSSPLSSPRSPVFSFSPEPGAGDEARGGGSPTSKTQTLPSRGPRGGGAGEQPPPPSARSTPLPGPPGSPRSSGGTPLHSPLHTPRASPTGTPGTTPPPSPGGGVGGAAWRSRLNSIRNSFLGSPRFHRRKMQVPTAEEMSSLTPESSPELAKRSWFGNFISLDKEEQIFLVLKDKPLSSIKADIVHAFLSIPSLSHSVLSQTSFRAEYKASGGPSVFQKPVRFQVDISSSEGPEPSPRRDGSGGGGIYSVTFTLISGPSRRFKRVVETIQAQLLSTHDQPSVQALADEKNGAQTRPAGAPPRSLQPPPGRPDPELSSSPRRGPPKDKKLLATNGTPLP
# [5] = target: T2, Serine/threonine-protein kinase BRSK1 (Homo sapiens); details: at 1 µM
# [6] = target: T3, Serine/threonine-protein kinase BRSK2 (Homo sapiens) (UniProt Q8IWQ3); details: at 0.1 µM
# T3 sequence (whole entry): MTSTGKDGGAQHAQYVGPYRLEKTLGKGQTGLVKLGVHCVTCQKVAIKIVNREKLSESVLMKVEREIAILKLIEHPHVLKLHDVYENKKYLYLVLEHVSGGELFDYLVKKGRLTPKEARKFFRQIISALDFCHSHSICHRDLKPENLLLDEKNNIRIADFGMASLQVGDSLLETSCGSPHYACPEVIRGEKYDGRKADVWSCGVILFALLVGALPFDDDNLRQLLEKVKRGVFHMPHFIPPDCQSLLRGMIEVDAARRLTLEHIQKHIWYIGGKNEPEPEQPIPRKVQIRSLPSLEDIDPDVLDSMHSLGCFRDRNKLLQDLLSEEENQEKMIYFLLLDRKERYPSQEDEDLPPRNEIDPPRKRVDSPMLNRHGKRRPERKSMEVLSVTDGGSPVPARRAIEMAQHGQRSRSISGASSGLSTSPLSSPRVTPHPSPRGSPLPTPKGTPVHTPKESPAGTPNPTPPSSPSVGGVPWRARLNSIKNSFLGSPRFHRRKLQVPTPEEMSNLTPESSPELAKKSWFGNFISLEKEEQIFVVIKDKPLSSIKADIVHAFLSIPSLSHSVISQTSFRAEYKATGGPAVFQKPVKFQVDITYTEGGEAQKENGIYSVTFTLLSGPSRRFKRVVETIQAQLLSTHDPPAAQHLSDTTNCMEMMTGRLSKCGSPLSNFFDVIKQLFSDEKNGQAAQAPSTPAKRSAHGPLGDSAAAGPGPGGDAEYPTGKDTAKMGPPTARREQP
# [7] = target: T3, Serine/threonine-protein kinase BRSK2 (Homo sapiens); details: at 1 µM
# [8] = target: Calcium/calmodulin-dependent protein kinase type 1D (Homo sapiens) (UniProt Q8IU85); details: at 0.1 µM
# [9] = target: Calcium/calmodulin-dependent protein kinase type 1D (Homo sapiens) (UniProt Q8IU85); details: at 1 µM
# [10] = target: Calcium/calmodulin-dependent protein kinase type II subunit alpha (Homo sapiens) (UniProt Q9UQM7); details: at 0.1 µM
# [11] = target: Calcium/calmodulin-dependent protein kinase type II subunit alpha (Homo sapiens) (UniProt Q9UQM7); details: at 1 µM
# [12] = target: Calcium/calmodulin-dependent protein kinase type II subunit delta (Homo sapiens) (UniProt Q13557); details: at 0.1 µM
# [13] = target: Calcium/calmodulin-dependent protein kinase type II subunit delta (Homo sapiens) (UniProt Q13557); details: at 1 µM
# [14] = target: T4, Calcium/calmodulin-dependent protein kinase type IV (Homo sapiens) (UniProt Q16566); details: at 0.1 µM
# T4 sequence (whole entry): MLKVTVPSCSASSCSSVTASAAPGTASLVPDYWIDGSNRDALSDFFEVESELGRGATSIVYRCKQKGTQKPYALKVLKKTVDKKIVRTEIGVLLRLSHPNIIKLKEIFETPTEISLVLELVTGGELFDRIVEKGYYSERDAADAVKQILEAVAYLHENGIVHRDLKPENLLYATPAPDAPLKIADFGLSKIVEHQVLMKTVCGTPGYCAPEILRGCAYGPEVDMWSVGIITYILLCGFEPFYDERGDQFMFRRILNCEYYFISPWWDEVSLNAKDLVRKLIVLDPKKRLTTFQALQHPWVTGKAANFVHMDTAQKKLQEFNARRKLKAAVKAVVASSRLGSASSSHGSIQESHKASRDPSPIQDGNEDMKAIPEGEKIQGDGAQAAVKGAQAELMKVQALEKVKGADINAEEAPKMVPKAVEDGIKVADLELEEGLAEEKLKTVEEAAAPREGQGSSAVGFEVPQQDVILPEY
# [15] = target: T4, Calcium/calmodulin-dependent protein kinase type IV (Homo sapiens); details: at 1 µM
# [16] = target: T5, Serine/threonine-protein kinase Chk1 (Homo sapiens) (UniProt O14757); details: at 0.1 µM
# T5 sequence (whole entry): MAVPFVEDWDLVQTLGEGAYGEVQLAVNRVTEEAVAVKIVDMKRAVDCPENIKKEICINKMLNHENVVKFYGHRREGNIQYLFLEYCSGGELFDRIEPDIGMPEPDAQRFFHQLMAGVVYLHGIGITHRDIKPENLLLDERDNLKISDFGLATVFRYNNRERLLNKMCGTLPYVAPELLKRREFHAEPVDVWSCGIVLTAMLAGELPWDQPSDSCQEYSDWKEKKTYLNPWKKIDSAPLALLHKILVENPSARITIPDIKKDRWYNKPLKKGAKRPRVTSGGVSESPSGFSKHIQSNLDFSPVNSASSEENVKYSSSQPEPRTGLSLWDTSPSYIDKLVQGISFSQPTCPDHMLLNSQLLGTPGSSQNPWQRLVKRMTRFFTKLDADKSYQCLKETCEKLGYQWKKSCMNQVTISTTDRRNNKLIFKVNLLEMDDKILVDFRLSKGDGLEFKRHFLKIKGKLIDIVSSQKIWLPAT
# [17] = target: T5, Serine/threonine-protein kinase Chk1 (Homo sapiens); details: at 1 µM
# [18] = target: Serine/threonine-protein kinase Chk2 (Homo sapiens) (UniProt O96017); details: at 0.1 µM
# [19] = target: Serine/threonine-protein kinase Chk2 (Homo sapiens) (UniProt O96017); details: at 1 µM
# [20] = target: Death-associated protein kinase 1 (Homo sapiens) (UniProt P53355); details: at 0.1 µM;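 note: reported figure is the mean inhibition of DAPK1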
# Sequence of Death-associated protein kinase 1 (Homo sapiens) (P53355 whole entry, looked up): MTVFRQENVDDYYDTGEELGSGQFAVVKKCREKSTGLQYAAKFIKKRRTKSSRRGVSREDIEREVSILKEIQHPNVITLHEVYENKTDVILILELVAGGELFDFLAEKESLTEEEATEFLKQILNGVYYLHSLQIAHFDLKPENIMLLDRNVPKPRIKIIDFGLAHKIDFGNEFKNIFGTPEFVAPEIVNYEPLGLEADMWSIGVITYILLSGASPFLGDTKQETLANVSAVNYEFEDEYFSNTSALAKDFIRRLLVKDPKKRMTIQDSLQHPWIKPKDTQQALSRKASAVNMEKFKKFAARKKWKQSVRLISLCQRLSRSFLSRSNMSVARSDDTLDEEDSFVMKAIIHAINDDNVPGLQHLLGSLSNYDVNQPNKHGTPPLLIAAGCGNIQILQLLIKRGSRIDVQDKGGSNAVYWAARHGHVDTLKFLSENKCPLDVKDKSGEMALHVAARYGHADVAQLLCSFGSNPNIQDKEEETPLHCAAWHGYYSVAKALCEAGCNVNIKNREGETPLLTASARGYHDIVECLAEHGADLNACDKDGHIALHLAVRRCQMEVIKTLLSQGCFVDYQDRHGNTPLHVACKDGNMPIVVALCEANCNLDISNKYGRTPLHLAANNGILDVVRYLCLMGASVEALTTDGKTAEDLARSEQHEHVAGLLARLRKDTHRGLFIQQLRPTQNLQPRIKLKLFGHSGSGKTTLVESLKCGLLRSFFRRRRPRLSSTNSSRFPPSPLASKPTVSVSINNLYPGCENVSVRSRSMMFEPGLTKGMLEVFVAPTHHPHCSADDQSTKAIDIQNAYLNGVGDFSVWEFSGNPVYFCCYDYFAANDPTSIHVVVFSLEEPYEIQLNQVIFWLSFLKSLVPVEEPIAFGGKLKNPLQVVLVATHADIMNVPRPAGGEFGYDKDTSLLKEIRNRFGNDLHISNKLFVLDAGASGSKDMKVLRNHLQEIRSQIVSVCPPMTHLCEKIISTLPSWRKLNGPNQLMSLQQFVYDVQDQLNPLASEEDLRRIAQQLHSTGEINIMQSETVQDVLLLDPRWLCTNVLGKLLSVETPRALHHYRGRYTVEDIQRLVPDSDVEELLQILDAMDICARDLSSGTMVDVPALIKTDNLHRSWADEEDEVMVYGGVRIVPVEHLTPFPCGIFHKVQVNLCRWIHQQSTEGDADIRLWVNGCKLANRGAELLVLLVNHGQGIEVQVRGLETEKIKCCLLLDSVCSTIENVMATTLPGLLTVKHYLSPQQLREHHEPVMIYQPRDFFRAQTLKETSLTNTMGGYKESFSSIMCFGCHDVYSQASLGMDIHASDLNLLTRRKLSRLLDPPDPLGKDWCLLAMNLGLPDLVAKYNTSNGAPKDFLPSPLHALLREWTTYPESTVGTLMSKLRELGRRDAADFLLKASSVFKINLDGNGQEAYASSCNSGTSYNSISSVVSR
# Sequence of Calcium/calmodulin-dependent protein kinase type II subunit delta (Homo sapiens) (Q13557 whole entry): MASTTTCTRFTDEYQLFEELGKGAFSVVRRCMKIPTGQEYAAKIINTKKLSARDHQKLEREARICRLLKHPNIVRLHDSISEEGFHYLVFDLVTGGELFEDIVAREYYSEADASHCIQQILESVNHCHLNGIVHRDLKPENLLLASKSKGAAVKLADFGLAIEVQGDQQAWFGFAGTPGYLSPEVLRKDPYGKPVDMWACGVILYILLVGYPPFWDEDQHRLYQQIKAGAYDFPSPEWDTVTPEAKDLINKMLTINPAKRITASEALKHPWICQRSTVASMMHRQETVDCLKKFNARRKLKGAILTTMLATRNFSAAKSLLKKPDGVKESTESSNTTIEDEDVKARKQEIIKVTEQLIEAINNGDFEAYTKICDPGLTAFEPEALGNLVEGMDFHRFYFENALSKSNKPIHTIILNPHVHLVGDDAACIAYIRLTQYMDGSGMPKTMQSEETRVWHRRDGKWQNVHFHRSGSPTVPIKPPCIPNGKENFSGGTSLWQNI
# Sequence of 5'-AMP-activated protein kinase catalytic subunit alpha-2 (Homo sapiens) (P54646 whole entry, looked up): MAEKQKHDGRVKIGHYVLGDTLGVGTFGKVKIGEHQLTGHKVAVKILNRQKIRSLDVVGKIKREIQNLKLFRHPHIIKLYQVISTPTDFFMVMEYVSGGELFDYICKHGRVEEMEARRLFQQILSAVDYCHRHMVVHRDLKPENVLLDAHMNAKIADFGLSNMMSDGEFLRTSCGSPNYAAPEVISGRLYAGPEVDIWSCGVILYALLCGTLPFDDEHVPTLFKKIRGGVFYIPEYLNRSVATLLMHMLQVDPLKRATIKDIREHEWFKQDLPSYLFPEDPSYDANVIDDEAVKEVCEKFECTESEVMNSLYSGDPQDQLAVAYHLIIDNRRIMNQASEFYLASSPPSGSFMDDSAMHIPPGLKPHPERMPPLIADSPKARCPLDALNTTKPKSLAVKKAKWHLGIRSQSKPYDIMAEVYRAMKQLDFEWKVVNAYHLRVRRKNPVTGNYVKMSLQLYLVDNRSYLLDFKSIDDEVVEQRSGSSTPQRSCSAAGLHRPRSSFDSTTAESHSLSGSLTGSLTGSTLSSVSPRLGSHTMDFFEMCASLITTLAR
# Sequence of Calcium/calmodulin-dependent protein kinase type II subunit alpha (Homo sapiens) (Q9UQM7 whole entry): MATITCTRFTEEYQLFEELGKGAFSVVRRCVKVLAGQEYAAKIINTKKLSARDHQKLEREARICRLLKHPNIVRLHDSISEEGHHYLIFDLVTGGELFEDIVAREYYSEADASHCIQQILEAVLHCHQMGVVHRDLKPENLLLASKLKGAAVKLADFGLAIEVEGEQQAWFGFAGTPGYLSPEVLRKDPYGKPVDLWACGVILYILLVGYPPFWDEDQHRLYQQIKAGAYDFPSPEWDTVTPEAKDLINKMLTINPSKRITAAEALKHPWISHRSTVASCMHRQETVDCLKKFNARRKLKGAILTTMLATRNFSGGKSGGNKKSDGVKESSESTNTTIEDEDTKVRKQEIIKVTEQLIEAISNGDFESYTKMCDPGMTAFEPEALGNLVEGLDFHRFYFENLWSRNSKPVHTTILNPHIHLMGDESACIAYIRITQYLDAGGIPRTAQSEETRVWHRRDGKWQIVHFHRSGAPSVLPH
# Sequence of Serine/threonine-protein kinase Chk2 (Homo sapiens) (O96017 whole entry): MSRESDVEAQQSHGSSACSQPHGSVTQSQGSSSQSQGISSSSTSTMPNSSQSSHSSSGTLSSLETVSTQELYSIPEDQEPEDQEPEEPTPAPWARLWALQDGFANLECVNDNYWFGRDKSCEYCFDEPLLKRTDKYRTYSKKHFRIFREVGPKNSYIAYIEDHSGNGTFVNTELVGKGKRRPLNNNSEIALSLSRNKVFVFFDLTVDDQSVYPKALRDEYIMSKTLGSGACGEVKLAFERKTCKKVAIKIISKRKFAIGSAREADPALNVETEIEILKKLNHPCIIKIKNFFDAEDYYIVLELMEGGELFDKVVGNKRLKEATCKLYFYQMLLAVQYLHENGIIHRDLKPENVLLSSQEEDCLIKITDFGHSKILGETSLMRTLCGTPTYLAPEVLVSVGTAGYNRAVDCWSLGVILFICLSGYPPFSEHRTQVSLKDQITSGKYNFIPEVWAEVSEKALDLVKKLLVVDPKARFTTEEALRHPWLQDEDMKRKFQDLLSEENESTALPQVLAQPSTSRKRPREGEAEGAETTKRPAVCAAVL
# Sequence of Calcium/calmodulin-dependent protein kinase type 1D (Homo sapiens) (Q8IU85 whole entry, looked up): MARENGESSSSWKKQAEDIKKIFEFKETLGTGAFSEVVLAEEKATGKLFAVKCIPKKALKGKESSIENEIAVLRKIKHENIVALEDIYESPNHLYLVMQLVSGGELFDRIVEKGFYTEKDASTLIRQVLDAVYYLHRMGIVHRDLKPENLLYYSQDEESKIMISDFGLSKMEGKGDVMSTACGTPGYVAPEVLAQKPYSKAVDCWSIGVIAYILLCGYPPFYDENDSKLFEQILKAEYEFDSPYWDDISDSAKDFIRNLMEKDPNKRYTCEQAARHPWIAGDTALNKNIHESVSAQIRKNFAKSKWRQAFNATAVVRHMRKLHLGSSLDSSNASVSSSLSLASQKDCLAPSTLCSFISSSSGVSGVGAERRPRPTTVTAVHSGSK
Structure (SMILES),inhibition [1],inhibition [2],inhibition [3],inhibition [4],inhibition [5],inhibition [6],inhibition [7],inhibition [8],inhibition [9],inhibition [10],inhibition [11],inhibition [12],inhibition [13],inhibition [14],inhibition [15],inhibition [16],inhibition [17],inhibition [18],inhibition [19],inhibition [20]
COc1cc(/C=N/Nc2ncnc3[nH]ncc23)ccc1O,20.2%,6.98%,27.6%,1.12%,18%,4.62%,22.9%,1.07%,5.49%,2.62%,5.41%,2.57%,11.4%,-0.14%,-0.84%,26.1%,66.1%,4.23%,23.8%,4.22%
COc1ccc(-c2cc3c(N)ncnc3o2)cc1,-2.04%,2.2%,2.41%,-0.42%,-0.34%,0.68%,1.73%,1.05%,2.96%,-1.62%,-0.48%,-0.8%,-0.85%,0.63%,-1.72%,0.13%,2.78%,-1.09%,3.25%,-1.84%
O=S(=O)(CCNCc1ccc(-c2ccc3ncnc(Nc4ccc(OCc5cccc(F)c5)c(Cl)c4)c3c2)o1)c1ccccc1,4.37%,0.36%,2.65%,-0.02%,4.07%,3.29%,3.94%,1.31%,1.55%,4.23%,2.35%,3.72%,4.42%,-0.6%,0.28%,7.26%,10.1%,2.55%,3.38%,8.91%
Fc1cccc(COc2ccc(Nc3ncnc4sc(-c5ccco5)cc34)cc2Cl)c1,5.24%,1.97%,6.27%,0.38%,7.21%,4.09%,7.5%,-0.77%,-1.08%,1.16%,-2.48%,3.02%,1.67%,-1.87%,-2.46%,10.1%,12.5%,7.63%,8.84%,13.2%
CC(C)COC(=O)c1ccc2c(c1)/C(=C/Nc1ccc(S(N)(=O)=O)cc1)C(=O)N2,36.3%,29.6%,75.6%,5.38%,38%,10.1%,50.1%,1.82%,7.89%,0.26%,17.5%,4.43%,36.7%,1.85%,3.51%,0.91%,18.1%,-0.46%,13.5%,-2.01%
CCn1c(-c2nonc2N)nc2ccccc21,4.49%,1.56%,10.1%,2.54%,8.27%,1.85%,9.49%,1.89%,2.35%,4.29%,5.38%,4.24%,4.89%,-0.37%,1.93%,6.35%,4.95%,0.53%,1.9%,4.46%
c1ccc(COc2ccc(Nc3ncnc4ccc(-c5ccco5)cc34)cc2)cc1,3.28%,-0.16%,-1.67%,-0.97%,1.48%,0.91%,1.54%,0.28%,11.7%,2.01%,0.02%,0.67%,0.25%,1.19%,0.04%,0.21%,-0.59%,1.08%,4.69%,2.45%
